Screening results (PubChem BioAssay)
Shown are actives, neighbours in structure and some others; about 6.1% of the full set was active somewhere.
D1 agonist – Allosteric Agonists of the Human D1 Dopamine Receptor: qHTS. HEK293 T-REx D1 cells, calcium flux, agonist mode. activation, % at 2 µM. hit rate 1% among 360,000. AID 504660, 2011; in the data active means activation above about 30%
Target sequence (P21728 whole entry, looked up): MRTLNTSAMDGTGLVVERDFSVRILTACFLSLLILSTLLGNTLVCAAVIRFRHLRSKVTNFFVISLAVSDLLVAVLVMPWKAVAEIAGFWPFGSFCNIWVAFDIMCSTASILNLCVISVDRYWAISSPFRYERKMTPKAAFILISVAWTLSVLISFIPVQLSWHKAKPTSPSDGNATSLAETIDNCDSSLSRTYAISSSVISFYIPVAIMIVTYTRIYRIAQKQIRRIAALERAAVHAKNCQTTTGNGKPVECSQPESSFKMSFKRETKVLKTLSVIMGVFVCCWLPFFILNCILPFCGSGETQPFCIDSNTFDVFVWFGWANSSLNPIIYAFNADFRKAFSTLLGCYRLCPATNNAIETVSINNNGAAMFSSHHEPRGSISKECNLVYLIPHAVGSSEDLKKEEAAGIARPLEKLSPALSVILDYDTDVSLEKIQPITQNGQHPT
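Agonism was scored from calcium flux recorded over 180 s (1 read/s) after pintool compound addition, following a 10-cycle baseline. Cells were inducible force-coupled HEK293 TREx D1, plated overnight at 30 C and loaded with no-wash calcium dye.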
D3 ag – qHTS of D3 Dopamine Receptor Agonist: qHTS. D(3) dopamine receptor (Homo sapiens), P35462. D3R DiscoveRx beta-arrestin cells, luminescence, 90 min. max activation, %. hit rate 0.58% among 410,000; in the data active means max activation above about 30%
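Cells at 1500/well, incubated overnight, then treated with pinned compounds (dopamine as control) for 90 min at 37 degrees C. DiscoveRx reagent added for 30 - 60 minutes at room temperature; luminescence read.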
DRD3 antagonist – qHTS of D3 Dopamine Receptor Antagonist: qHTS | hit rate 2.5% among 360,000 | D3R cells, DiscoveRx beta-arrestin luminescence, antagonist mode; active compounds read low | max response, negative = inhibition, % | AID 652054, 2013; in the data active means max response below about -50%; inconclusive means no clear call, values can overlap the other calls
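Cells expressing the human receptor were seeded at 1500 cells/well, incubated overnight at 37 degrees C in 5% CO2, then exposed to library compounds with dopamine controls for 90 minutes at 37 degrees C before luminescent detection.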
D1 PAM – Potentiators of Human D1 Dopamine Receptor: qHTS | hit rate 0.036% among 360,000 | HEK293 TREx D1 cells, calcium flux, dopamine EC20 potentiation | potentiation, % at 10 µM; in the data active means potentiation above about 30%
D1 antag – Antagonist of Human D 1 Dopamine Receptor: qHTS; D(1A) dopamine receptor (Homo sapiens), P21728; HEK293 TREx D1 cells, calcium flux, dopamine EC80; active compounds read low; activity change, negative = inhibition, % at 10 µM; hit rate 3.2% among 360,000; AID 504652, 2011; in the data active means activity change below about -30%
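HEK293 T-REx cells expressing inducible, force-coupled D1 receptor; no-wash Ca dye, 30–90 min RT. Cmpd → 180 s read at 1 Hz → EC80 DA → 180 s read.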
Hits are given with their value; n = inactive; u = inconclusive; x = not tested or not shown.

SMILES	D1 agonist	D3 ag	DRD3 antagonist	D1 PAM	D1 antag
O=C(COc1ccc(F)cc1)OCc1cc(=O)n2nc(-c3cccs3)sc2n1	n	n	x	n	n
O=C1CC(Sc2ncccn2)C(=O)N1c1ccccc1 (centres undefined)	n	n	n	n	n
O=C(c1ccccc1NS(=O)(=O)c1ccc(F)cc1)N1CCCCC1	n	n	n	n	n
Cc1cc(Cl)c(S(=O)(=O)N2CCCCCC2)cc1OCC(=O)NC1CCCCC1	n	n	n	n	n
COc1ccc(OCC(=O)N2CCN(C(=O)c3ccco3)CC2)cc1	n	n	-54	n	n
CN1c2ccc([N+](=O)[O-])cc2N(C)C1(C)c1ccccc1 (centres undefined)	n	n	-62	n	n
COc1ccc(CCNC(=O)CN(c2cccc([N+](=O)[O-])c2)S(C)(=O)=O)cc1OC	n	n	n	n	n
CCCCNC(=O)COC(=O)c1cc(F)c(F)cc1Cl	n	n	n	n	n
CCCNC(=O)C1(C)CCCN(CCOc2ccccc2)C1 (centres undefined)	x	n	n	x	x
Cc1csc(CN(C)C(=O)C2CCC(=O)N(CCCc3ccccc3)C2)n1 (centres undefined)	n	n	n	n	-42.8
Cc1ccc(C(=O)c2ccc(C)cc2)cc1	n	n	n	n	n
COc1cccc(NC(=O)C(OC(=O)CNC(=O)c2ccccc2)c2ccccc2)c1 (centres undefined)	n	x	x	n	n
O=C(Nc1nc(-c2ccc(-c3ccccc3)cc2)cs1)c1cc([N+](=O)[O-])ccc1N1CCOCC1	n	n	n	n	-36
CCc1c(C)c2cc3c(c(C)c2oc1=O)OCN(CCc1ccc(OC)c(OC)c1)C3	n	n	x	n	n
Cc1ccc(Cl)cc1-n1ncc2c(NCCc3ccccc3)ncnc21	n	n	x	n	n
CC(C)(C)C(=O)NC(NC(=O)C(C)(C)C)c1ccc([N+](=O)[O-])cc1	n	n	n	n	-32
Cc1nc([N+](=O)[O-])nn1C12CC3CC(CC(Cl)(C3)C1)C2	n	n	n	n	n
CC(=O)N1CCOc2cc(S(=O)(=O)N(C)Cc3ccccc3)c(Cl)cc21	n	n	x	n	n
COCCCNC(=O)CSc1nc(-c2ccc(OC)cc2)[nH]c1-c1ccc(OC)cc1	n	n	x	n	n
COc1ccc(CNC(=O)C(C)Sc2ccc(S(=O)(=O)N3CCOCC3)cn2)cc1 (centres undefined)	n	n	n	n	-31.7
O=C(COC(=O)CC1Sc2ccccc2NC1=O)NCc1ccccc1 (centres undefined)	36.8	n	n	n	n
CCN(CC)c1ccc(/C=C/C(=O)C2C(=O)C=C(C)OC2=O)cc1 (centres undefined)	245.8	n	n	n	-78.9
COc1ccc(/C=N/NC(=O)CSc2ccccn2)cc1OC	n	n	n	n	-32
O=C(Oc1ccc(NC2=C(Cl)C(=O)c3ccccc3C2=O)cc1)c1ccc([N+](=O)[O-])cc1	n	n	n	n	n
COC(=O)c1ccc(N2CCCCC2)c(NS(=O)(=O)c2ccc(C)cc2)c1	n	n	n	n	n
SMILES	D1 agonist	D3 ag	DRD3 antagonist	D1 PAM	D1 antag
Oc1ccc(C2C[C@H]3CC[C@@H]2C3)cc1O (some centres undefined)	n	n	n	n	n
CCN1CCN(C(c2ccc(SC)cc2)c2c(O)cc(C)n(Cc3ccco3)c2=O)CC1 (centres undefined)	n	n	x	n	n
O=C(NCc1cccs1)C1CCC(CNS(=O)(=O)c2ccccc2)CC1 (centres undefined)	n	n	n	n	-33.4
O=C1c2ccccc2C(c2nnnn2Cc2ccccc2)N1Cc1cccs1 (centres undefined)	x	n	u	x	x
CN1NC(=O)CC1c1ccccc1 (centres undefined)	x	n	n	x	x
COc1cc(F)cc(C2=CC(=O)C[C@H](c3ccc(F)cc3)C2)c1	n	n	-78.7	n	x
CC1(C(=O)NCCC#N)CCN1C(=O)C1(c2ccccc2)CC1 (centres undefined)	x	n	-63.4	x	x
CC(C)(C)c1ccc(Oc2ccc(NC(=O)c3ccco3)cn2)cc1	n	n	n	n	n
CC1CCN(CCCOc2ccc(OCc3ccccc3)cc2)CC1	76	n	-70	n	-40
CC(C)=CCCC(C)CN(C)CCc1ccccn1 (centres undefined)	n	n	-64	n	n
COc1ccc(Cn2cc(C(=O)c3ccc(OC)cc3)c(=O)c3cc4c(cc32)OCCO4)cc1	n	n	x	n	n
Cc1ccc(OCCCCN2CCCCC2)cc1	n	n	n	n	n
COc1ccc(N(C)S(=O)(=O)c2cccc(C(=O)NCc3ccc(C)cc3)c2)cc1	n	n	n	n	-32
C=CCC(NCc1ccccc1)c1ccc(OC)cc1 (centres undefined)	n	n	n	n	-33.7
CC(C)Oc1cccc(C(=O)C2CCCN(Cc3cccn3-c3ccccn3)C2)c1 (centres undefined)	n	n	n	n	n
CCCCCOc1ccc(C(=O)CCC(=O)N2CCCC2)cc1	36.2	n	n	n	n
CC(C)Cc1nn2cc(-c3cccc(Br)c3)nc2s1	n	66	x	n	n
COc1ccc(NS(=O)(=O)c2cccc(NC(=O)COc3ccc(OC)cc3)c2)cc1	n	n	n	n	-33
O=C(Nc1ccccc1)OCC(CN1CCCCC1)OC(=O)Nc1ccccc1 (centres undefined)	n	n	-89.2	n	n
O=C(Cn1ccc2cc(S(=O)(=O)N3CCCC3)ccc21)NCCc1ccccc1	n	n	n	n	n
COc1ccc(OCc2nc3ccc(S(=O)(=O)Nc4ccccc4Cl)cc3[nH]2)cc1	n	n	n	n	-57.2
C=C(C)C1CC=C(CN2CCN(Cc3ccccc3)CC2)CC1 (centres undefined)	n	n	-57	n	n
CSc1ccc(CCNC(=O)c2csc3c2CCCCC3)cc1	n	n	x	n	-37.9
CC(C)[C@H](NC(=O)NC1CCN(Cc2ccccc2)CC1)C(=O)O	n	n	n	n	n
O=c1oc2c(O)cccc2cc1-c1nc2ccccc2[nH]1	408.4	n	n	n	n
SMILES	D1 agonist	D3 ag	DRD3 antagonist	D1 PAM	D1 antag
Cc1ccc(S(=O)(=O)N(C)Cc2nc(-c3ccc(Br)cc3)no2)cc1	n	n	n	n	-35.6
CC(C)c1ccc(OCC(O)CN2CCN(c3ccccc3)CC2)cc1 (centres undefined)	n	44.9	u	n	n
CCn1c(C(=O)N2CCC(C(=O)NCCc3ccc(OC)cc3OC)CC2)cc2sccc21	n	n	x	n	n
CC(C)(C)c1ccc(-n2ncc3c2CCCC3NC(=O)c2cnccn2)cc1 (centres undefined)	n	n	n	n	n
CC1(C)C(=O)N(CCN2CCC(C(=O)c3ccc(F)cc3)CC2)c2ccccc21	n	n	-84	n	-62
COc1cc(/C=C(\C#N)c2nc3c(s2)CCCC3)ccc1O	60	x	x	n	n
